# ALDH1A1 block: qHTS Assay for Inhibitors of Aldehyde Dehydrogenase 1 (ALDH1A1); AID 1030, 2008; Purified ALDH1A1, NADH fluorescence, propionaldehyde substrate; Potency, µM (highest dose often 75.3 µM), hits mostly inhibitors; Aldehyde dehydrogenase 1A1 (Homo sapiens), P00352; hit rate 7.3% among 220,000; active = well fitted inhibition curve with a large enough effect, not every such curve was filed as active; inconclusive = small, poorly fitted or top-dose-only effect, or another doubt; inactive = no such curve, though single readings can be large or run the other way
# HttQ103 aggreg: qHTS Multiplex Assay to Identify Dual Action Probes in a Cell Model of Huntington: Aggregate Formation (GFP). Potency, µM (top dose mostly 46.1 µM), actives largely listed as inhibitors. PC12 HttQ103-GFP aggregates, Acumen cytometry, 40 h. hit rate 1.1% among 220,000. AID 1688, 2009; note: nearly all actives have a fitted effect of over 60% in size
#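 Ecdysone-promoter PC12 model expressing HTT exon 1 Q103 fused to GFP, induced by tebufenozide at 100 nM final. Compounds titrated; aggregates sized 1–25 µm scored on a 488 nm laser cytometer.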
# Lamin A splicing: qHTS Assay for Modulators of Lamin A Splicing; HeLa LMNA splicing GFP/RFP minigene ratio, 48 h; Potency, µM (highest dose often 46.1 µM), most hits filed as inhibitors; AID 1487, 2009; hit rate 0.01% among 200,000; active = well fitted inhibition curve with a large enough effect in the signal ratio, with a control signal flat, not every such curve was filed as active; inconclusive = small, poorly fitted or top-dose-only effect, or effect the other way, or a change in a side signal; the % refers to the signal ratio
#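 S3 HeLa cells stably expressing lamin A-EGFP splicing minigene plus DsRed2, 600 cells/well, 48 h compound exposure at 37C. Laser-scanning cytometry; analysed as GFP (500-530 nm)/RFP (575-640 nm) total intensity ratio; 0.5% DMSO vehicle.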
# HTT cytoprotect: qHTS Multiplex Assay to Identify Dual Action Probes in a Cell Model of Huntington: Cytoprotection (ATP) | PC12 HTT-Q103 induced, cytoprotection, ATP luminescence, 40 h | hit rate 0.14% among 230,000 | Potency, µM (top dose mostly 56.4 µM), actives largely listed as activators; note: nearly all actives have a fitted effect of over 45% in size
#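 Rat PC12, Q103 Htt exon1-GFP fusion, ecdysone promoter; tebufenozide inducer 100 nM final; compound titration; qHTS, 1500 cells/well; ATPlite luminescent read.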
# HPGD block: qHTS Assay for Inhibitors of HPGD (15-Hydroxyprostaglandin Dehydrogenase); 15-hydroxyprostaglandin dehydrogenase [NAD(+)] (Homo sapiens), P15428; purified HPGD, NADH fluorescence kinetic, PGE2 substrate; Potency, µM, hits mostly inhibitors; hit rate 4.3% among 150,000; active = well fitted inhibition curve with a large enough effect, not every such curve was filed as active; inconclusive = small, poorly fitted or top-dose-only effect, or another doubt; inactive = no such curve, though single readings can be large or run the other way
# Target sequence (P15428 whole entry, looked up): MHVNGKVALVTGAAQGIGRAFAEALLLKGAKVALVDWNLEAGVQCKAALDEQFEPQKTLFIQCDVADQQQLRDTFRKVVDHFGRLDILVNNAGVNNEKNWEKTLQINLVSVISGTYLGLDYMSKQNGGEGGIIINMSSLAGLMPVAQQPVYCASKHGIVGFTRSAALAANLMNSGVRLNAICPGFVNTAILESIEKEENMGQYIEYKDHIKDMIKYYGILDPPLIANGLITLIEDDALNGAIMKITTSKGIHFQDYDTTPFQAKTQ
#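 NADH formation kinetics: reaction with 30 uM PGE2 and 1 mM NAD+ (final), 20 nM enzyme, Tris-HCl pH 8 with Tween 20, after 15 min compound preincubation at room temperature. Fluorescence change, last versus first of five reads.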
# A number is an active result; . = inactive; ? = inconclusive; / = not tested or not shown; [ ] = remark or other dose. Compounds with a hit are over-represented: about 8.8% of the library has one in this group of screens. Unless noted, calls come from the whole dose curve; as a rule, active = well fitted curve in the direction sought with a large enough effect; inconclusive = small, poorly fitted or top-dose-only effect, or another doubt; inactive = no such curve, though single readings can be large; an effect the other way counts as inactive or inconclusive.
SMILES,ALDH1A1 block,HttQ103 aggreg,Lamin A splicing,HTT cytoprotect,HPGD block
NNC(=O)/C(=C/c1cccs1)NC(=O)c1ccccc1Cl,.,.[9.22 µM],.,.[10 µM],/
Cc1nc(SCC(=O)NCc2ccco2)c2c3c(sc2n1)CCCC3,10µM,.,.,.,14.1µM
O=C(CCNS(=O)(=O)c1ccc2c(c1)CCCC(=O)N2)NCc1ccc(Cl)cc1,/,/,.,/,/
Cn1c(C(=O)N2CCCC(C(=O)NCc3ccc4c(c3)OCO4)C2)cc2sccc21 (configuration not stated),3.55µM,.,.,.,.
COc1ccc(N(C)C(=O)c2cc3c(Cl)nc4ccccc4c3s2)cc1,.,.,?,.[10 µM],15.8µM
N#CC1=C(N)OC2=C(C(=O)CC(c3ccco3)C2)C1c1ccc(OCc2c(F)cccc2Cl)cc1 (configuration not stated),8.91µM,?,.,.,.
Cc1c(C(=O)c2ccccc2)c2ccccn2c1CCc1ccccn1,11µM,.,?,.,/
O=C(N/N=C\c1ccc(-c2ccc([N+](=O)[O-])cc2)o1)C1COc2ccccc2O1 (configuration not stated),.,.,?,/,20µM
C=CCOC(=O)C1=C[C@H](C2CC2)[C@@H](CCCO)[C@H](OCC)O1,28µM,.[9.22 µM],/,.[10 µM],/
c1ccc([C@H]2NCCc3c2[nH]c2ccccc32)cc1,.[13.5 µM],/,/,.[10 µM],/
Cc1nc2c(=O)[nH]c(=S)n(C)c2nc1C,7.1µM,.,.,/,10µM
O=C(NCCCCc1ccccc1)C12CN(Cc3ccccc3)CC1C(c1cccc([N+](=O)[O-])c1)=NO2 (configuration not stated),?,.,.,.[10 µM],.
Cc1cccc(N2CCN(CCCNC(=O)Cn3ncc4c([nH]c5ccccc54)c3=O)CC2C)c1 (configuration not stated),/,/,.,/,/
O=C(OCc1nnc(-c2ccccc2)o1)c1cc(S(=O)(=O)N2CCOCC2)c(Cl)cc1Cl,.,.,.,.[10 µM],7.9µM
N#Cc1cccc(-c2nc3cnc(N4CCOCC4)nc3n(C3CC3)c2=O)c1,?,/,.,.,/
CC1=CC(=O)OC1Cc1ccc2ccccc2n1 (configuration not stated),?,/,/,.,.
O=C(NCC1CCCO1)c1cnn2c1NC(c1ccccc1)CC2C(F)(F)F (configuration not stated),.,.,.,.[0.074 µM],25µM
O=S(=O)(c1ccccc1)N1CCC2(CCN(c3ccccc3)CC2)CC1,?,/,/,.,.
NS(=O)(=O)c1ccc(NC(=S)Nc2ccc(C(=O)N3CCCCC3)cc2)cc1,18µM,.,/,.,/
COC(=O)N/N=C/c1ccc(OC(=O)c2ccco2)c(OC)c1,.,.[9.22 µM],/,.[10 µM],/
CCN1C(=O)/C(=C\C=C2/C=CC=CN2CC)SC1=S,25.1µM,.,.,/,.
O=C(O)c1cccc(NC(=O)c2cccc(S(=O)(=O)Nc3cccc(C(=O)O)c3)c2)c1,/,/,.,/,/
CCCCN(CC)S(=O)(=O)c1ccc(C(=O)Nc2nnc(-c3ccccc3Cl)o2)cc1,.,10µM,?,.[10 µM],.
O=C(c1ccccc1)[C@@H]1[C@@H](C(=O)c2ccc(F)cc2)[C@@]2(C(=O)Nc3ccccc32)[C@H]2c3ccccc3C=CN12,11.2µM,?,?,.[10 µM],/
O=C(Cc1cccs1)Nc1nc2c(s1)CCCC2,?,3.2µM,?,.[0.074 µM],.
SMILES,ALDH1A1 block,HttQ103 aggreg,Lamin A splicing,HTT cytoprotect,HPGD block
CCOC(=O)C1(CCOc2ccccc2)CCN(Cc2ccc(CO)o2)CC1,.,.[9.22 µM],?,.[10 µM],/
COc1nc(-c2cccc([N+](=O)[O-])c2)nc2ccccc12,/,.[9.22 µM],/,.[10 µM],/
COC(=O)c1ccccc1NC(=O)CSc1nnnn1C1CCCCC1,?,.,.,.[10 µM],.
O=C(O)c1c(NC(=O)c2cccc3ccccc23)sc2c1CCC2,?,.[9.22 µM],.,.,16µM
CCOC(=O)c1ccc(NC(=O)CC2NCCNC2=O)cc1 (configuration not stated),.,.,.,.,.
Cc1cc(C(=O)N[C@H](c2ccccc2)[C@@]2(C)C[C@@H]2[C@@H](C)C(=O)Nc2ccc3ccccc3c2)n(C)n1,16µM,?,?,.,.
CCOCCn1ccc2c(OCC(=O)Nc3ccc(C(N)=O)cc3)cccc2c1=O,/,/,.,/,/
CC(=O)C1=C(C)NC2(O)c3ccccc3C(=O)C12O (configuration not stated),11µM,?,/,/,/
N#Cc1c(Cl)c(Cl)c2nnc(-c3ccc(Br)cc3)n2c1Cl,?,.,.,.,13µM
CC(C)(C)OC(=O)N1CCC(c2c(C(=O)N3CCOCC3)cnn2-c2cccc(F)c2)CC1,/,/,.,/,/
O=C(OCc1nnc(-c2ccccc2)o1)c1ccc(Cl)cc1,.,.,/,.,/
COc1ccc(C(=O)c2ccc(OC)cc2O)c(O)c1,.,.,.,.,/
Cc1ccc(-c2ccc(CCC(=O)O)o2)cc1,?,.,.,.,.
COCCNC(=O)c1ccc(C(=O)C(=O)c2ccccc2)cc1,.,.,.,.[0.074 µM],14µM
Cc1ccc(CNC(=O)c2ccc(Br)o2)cc1,16µM,.,.,.,3.2µM
Cc1cccc(CNC(=O)CCn2c(=O)c3cccn3c3ccc(F)cc32)c1,/,/,.,/,/
Cc1ccc(-c2csc(NC(=O)C3CC(=O)N(Cc4ccco4)C3)n2)cc1 (configuration not stated),?,.,?,.[10 µM],/
O=C(CSc1nnc(-c2ccncc2)n1Cc1ccco1)Nc1cccc(O)c1,.,.[9.22 µM],.,.[10 µM],/
Cn1c(=O)c(-c2cccc(Cl)c2)nc2cncnc21,.,/,/,.,.
COc1ccc(NC(=O)N2CC[C@@]3(CCCN(C(=O)c4cccc(F)c4)C3)C2)cc1,18µM,/,/,.,.
Nc1cnn(Cc2ccccc2F)c1,14µM,.,.,.[10 µM],/
N#CCSc1nc(Nc2ccc3c(c2)OCO3)c2ccccc2n1,.,25µM,?,.,?
Cc1noc(C)c1CSc1ncnc2sc3c(c12)CCCCC3,28.2µM,?,.,.[10 µM],?
O=C(CCl)NCc1c(Cl)cccc1-n1cccc1,28.2µM,12.6µM,?,.,.
COc1cccc(-c2csc(NC(C)=O)n2)c1,11µM,?,.,.[10 µM],?
CS(=O)(=O)c1ccc2nc(NC(=O)CN3C(=O)C4CC=CCC4C3=O)sc2c1 (configuration not stated),13µM,.,.,.,/
COC(=O)N1[C@H](Cc2ccccc2)C=C[C@]1(C)C(=O)O,.,.,.,.,.
O=C(Nc1ccc(C(=O)N2CCOCC2)cc1)c1cc(-c2cccnc2)nc2ccc(Cl)cc12,.,.,?,.[10 µM],/
O=C1c2ccccc2C(=O)N1CCCCN(C(=O)c1cc2ccccc2oc1=O)c1ccc(F)cc1F,?,.,.,.[10 µM],.
COc1ccc(-c2ccc(C(c3c(C)[nH][nH]c3=O)c3c(C)[nH][nH]c3=O)o2)c([N+](=O)[O-])c1,10µM,.,?,.,/

# Screening results as filed in PubChem BioAssay.
